# Reference: ChEMBL document CHEMBL4513216, “Probing the Open Global Health Chemical Diversity Library for Multistage-Active Starting Points for Next-Generation Antimalarials” (ACS Infect Dis, 2020)
# The whole screen tested about 68,000 compounds, of which about 2,700 (4%) showed an effect of 50% or more. The sample as a whole holds a higher share of strong results than the screen did.
# System: Plasmodium berghei
# Experiment: Screen against P. berghei liver stage (PbLuc), transformed with Luciferase, at 2uM
# Format: functional, HepG2
# Conditions: tested at 2 uM
row,SMILES,INHIBITION
1,COC1CCN(C(=O)COC(C)=O)CC(=O)N(C)c2ccccc21 (stereo not given),-46.46%
2,CC(C)N1CCOC(c2ccnc(N(C)C)n2)C1 (stereo not given),-2.41%
3,CCN1CCc2cc(-c3cncn3CC(=O)NC(C)(C)C)ccc21,25.72%
4,CN1CCN(c2ncc3c(c2C(=O)O)CCN(C2CCOC2)C3)CC1 (stereo not given),21.28%
5,Cc1ccc(NC(=O)N(C)C)c(C(=O)OCC(=O)NC(C)C(C)C)c1 (stereo not given),20.34%
6,O=C(c1ncccn1)N1CCC2(CC1)COC(COc1ccccn1)C2 (stereo not given),17.35%
7,CC(C)Nc1cccc(CNC(=O)N2CCCC2)c1,-24.87%
8,CNS(=O)(=O)c1ccc(CNC(=O)Nc2cn[nH]c2)cc1,2.07%
9,CCN(CCc1nc2cc(C)ccc2[nH]1)C(=O)[C@@H](N)Cc1c[nH]cn1,-2.23%
10,Cc1cc(CN(C)C(=O)C2CC(c3cccc(F)c3)=NO2)no1 (stereo not given),-30.08%
11,CCn1cnnc1Cn1cccc(C(F)(F)F)c1=O,62.01%
12,CC1c2ncc(COc3cccnc3)n2CCN1C(=O)C1=CCCC1 (stereo not given),-7.05%
13,CN(C)c1nccc(C2CN(c3cnccn3)CCO2)n1 (stereo not given),57.47%
14,O=C(Cn1cc(C(=O)O)ccc1=O)Nc1cc(F)ccc1F,63.46%
15,CCOc1cc(C(=O)N2CCCC(c3noc(CC)n3)C2)ccn1 (stereo not given),43.79%
16,Cc1cc(NC(=O)CN2CCCC2c2c(C)nn(C)c2C)on1 (stereo not given),26.76%
17,O=C(C1CCCC1)N1CCCC1c1nnc2n1CCCCC2 (stereo not given),-15.83%
18,Cc1ncsc1CCN(C)C(=O)CN1CCOC1=O,29.13%
19,CCC(CN1CCOCC1)n1cncc1-c1ccc2c(c1)CCN2CC (stereo not given),8.33%
20,Cc1ccc(C(=O)N2CCC3(CCN3c3ncccn3)C2)cn1 (stereo not given),-55.08%
21,COCCNC(=O)[C@H]1CC[C@@H]2[C@@H](CCN2c2ncc(F)cn2)O1,31.65%
22,CCc1nc(C2CCCN2CCn2cncn2)no1 (stereo not given),58.49%

row,SMILES,INHIBITION
1,CCc1nc(CNCC2(C(N)=O)CCOCC2)cs1,33.9%
2,COCc1cnc2n1CCN(C(=O)c1cnc3ccccc3c1)C2C (stereo not given),-17.69%
3,CS(=O)(=O)N1CC(c2n[nH]c3ncccc23)C1,31.98%
4,Cc1cccc(N2CC3(CCN(c4nncs4)C3)CC2=O)c1 (stereo not given),5.77%
5,CN(C)C[C@@H]1C[C@@H]2CN(C(=O)c3ccoc3)CC[C@@H]2N1CC1CC1,-72.76%
6,O=C(CN1CCC(c2cccc(F)c2)C1)NCC(F)(F)F (stereo not given),20.28%
7,CC(C)COC(C)C(=O)NCCNS(C)(=O)=O (stereo not given),52.74%
8,Cc1cc(C)nc(C2(C)CCCN2CCO)n1 (stereo not given),-8.85%
9,CC(C)Cn1cc(C(=O)NC2CCS(=O)(=O)C2)c2ccccc2c1=O (stereo not given),-70.1%
10,CCC(=O)NCc1cc(Br)c(OC)c(OC)c1,-11.19%
11,COc1c(C)cnc(CNC(=O)CCOCC(C)C)c1C,5.17%
12,CN1CCN(S(=O)(=O)C2CC2)Cc2cccnc21,-5.9%
13,COCc1cn(CC2CCN(Cc3nc(C)c[nH]3)CC2)nn1,-37.15%
14,Cc1ccc(C)c(OCc2cc(C(=O)N(C)Cc3nonc3C)no2)c1,50.86%
15,c1cnnc(N2CCCC(NCc3ccc(-n4cncn4)cc3)C2)c1 (stereo not given),32.79%
16,O=C(O)c1ccccc1-n1cnc(CN2CCCc3ccccc32)c1,37.36%
17,CC1CCN(c2ccc(=O)n(CC(=O)N(C)Cc3ccccc3)n2)CC1,-7.56%
18,O=C1CCCC2=C1C(c1ccccc1Cl)C1C(=O)NN=C1N2 (stereo not given),31.66%
19,CN(C)c1nccc(C2CN(c3ccccc3)CCO2)n1 (stereo not given),-39.97%
20,CCN1CCOC(CNCc2ccc(OCc3ccccn3)cc2)C1 (stereo not given),50.75%
21,Cc1cc(C(=O)N2CCc3ncnc(N4CCSCC4)c3CC2)[nH]n1,64.2%
22,CC(C)S(=O)(=O)NCC(Cc1cccc(F)c1)N1CCNC1=O (stereo not given),53.44%

row,SMILES,INHIBITION
1,NC(=O)CC1CCN(C(=O)c2cnc(-c3ccccc3F)s2)CC1,20.76%
2,C=C(C)COc1ccccc1C(=O)NCCCc1nnn[nH]1,-24.7%
3,COC(=O)C(NC(=O)Nc1ccc(C(C)=O)cc1)C(C)C (stereo not given),-7.05%
4,CC1CCC(NS(=O)(=O)CC(=O)Nc2ccc(N3CCCC3)cn2)CC1 (stereo not given),-3.25%
5,O=C(C1CC1)N1CCCC1c1nnc2n1CCCCC2 (stereo not given),58.29%
6,O=C(c1nc(COc2ccc3c(c2)OCO3)no1)N1CCCC1,2.41%
7,NC1CCN(C2CCN(c3ccc(-c4ccco4)cc3)CC2)CC1,55.36%
8,COC1CCN(CCNC(=O)NC(C)c2cccc(Cl)c2)CC1 (stereo not given),-23.58%
9,COc1ccc(CN2CCN(CC3CC3)[C@@H]3CS(=O)(=O)C[C@@H]32)cc1O,7.93%
10,CNC(=O)[C@@H]1C[C@H](N)CN1S(=O)(=O)c1cc(Cl)cc(Cl)c1O,92.61%
11,Cc1cnc(-c2nc(C3CCN(Cc4ccccc4O)CC3)no2)cn1,-10.49%
12,OC[C@H]1CN(Cc2c(Cl)cncc2Cl)C[C@H]1CN1CCOCC1,14.13%
13,Cc1ccc(CN2C[C@@H]3CCN(Cc4cccnc4)C(=O)[C@H]3C2)s1,41.38%
14,CS(=O)(=O)NC1CCCN(Cc2ccc(OCc3ccccn3)cc2)C1 (stereo not given),10.63%
15,CC(C(=O)NCc1ccc(N2CCN(C)CC2)nc1)n1cccn1 (stereo not given),23.16%
16,CC(NC(=O)N1CCCCCC1)c1ccc(S(N)(=O)=O)cc1 (stereo not given),-36.8%
17,CCNC(=O)c1cn(C(C)(C)C)c2ncccc12,40.4%
18,CC1CN(C)c2ccccc2CN1C(=O)c1cc(C#N)cn1C (stereo not given),3.49%
19,Cc1ccc(N2CC3(COCCN(Cc4nccs4)C3)OCC2=O)s1 (stereo not given),58%
20,CCn1ncc2c1NC(=O)C(C#N)C21CCCC1 (stereo not given),-12.09%
21,O=C(C1CCOCC1)N1CCC2(CC1)CN(c1ccsc1)C(=O)CO2,-17.15%
